According to the OligoGym collection:

target: KCNRG; assay: pooled miR-30 sensor sort-seq; sequence = guide strand; settings: shRNA
Also: reference of the scale not given here.

How did the sensor-assay potency score (higher = more potent) turn out when TTTTGTCTTCAGAAGATACTGT was run?
The sensor-assay potency score (higher = more potent) was 0.229.

With TTCTAGTGCTGACCAAATGAAA as the sequence, how does the sensor-assay potency score (higher = more potent) read?
Its sensor-assay potency score (higher = more potent) is -1.49.

TCTGGTATGATGATAGTCTCTG was tested. Which sensor-assay potency score (higher = more potent) did it give?
Its sensor-assay potency score (higher = more potent) is 0.569.

With TTGTCTTCAGAAGATACTGTTC as the sequence, how does the sensor-assay potency score (higher = more potent) read?
The sensor-assay potency score (higher = more potent) was -0.478.

Which sensor-assay potency score (higher = more potent) does the source give for TTCGTGATGAGCACTTCAGGGC here?
The sensor-assay potency score (higher = more potent) was 0.363.

How did the sensor-assay potency score (higher = more potent) turn out when TACTGTTCTAGTGCTGACCAAA was run?
The sensor-assay potency score (higher = more potent) was -1.23.

TATGATGATAGTCTCTGGTTTT was tested. Which sensor-assay potency score (higher = more potent) did it give?
The sensor-assay potency score (higher = more potent) was -0.744.

With TTTGTCTTCAGAAGATACTGTT as the sequence, how does the sensor-assay potency score (higher = more potent) read?
The sensor-assay potency score (higher = more potent) was -0.101.

How did the sensor-assay potency score (higher = more potent) turn out when TTTTGGTGTTTCATTCGTGATG was run?
Its sensor-assay potency score (higher = more potent) is -1.02.

Which sensor-assay potency score (higher = more potent) does the source give for TAGAAACATACCTGACTCCAGT here?
The sensor-assay potency score (higher = more potent) was -0.214.

target: KCNS2; assay: as above; settings: shRNA

TACTCCTTACACCATAACCATA was tested. Which sensor-assay potency score (higher = more potent) did it give?
Its sensor-assay potency score (higher = more potent) is -1.82.

For TTCTTTGTAGCTGTATTTCAAA, which sensor-assay potency score (higher = more potent) is on record?
The sensor-assay potency score (higher = more potent) was -1.

With TGCTCCACGATTTCGAACCTAG as the sequence, how does the sensor-assay potency score (higher = more potent) read?
The sensor-assay potency score (higher = more potent) was -0.681.

For TTACACCATAACCATAAGGTGC, which sensor-assay potency score (higher = more potent) is on record?
The sensor-assay potency score (higher = more potent) was -1.42.

Which sensor-assay potency score (higher = more potent) does the source give for TAGGGCATTCTTGAAGAACTTG here?
Its sensor-assay potency score (higher = more potent) is -0.408.

TTTATGGGCATAATAGTCCCTT was tested. Which sensor-assay potency score (higher = more potent) did it give?
Its sensor-assay potency score (higher = more potent) is -0.514.

With TAGTCCCTTAAATTGACCGAAG as the sequence, how does the sensor-assay potency score (higher = more potent) read?
Its sensor-assay potency score (higher = more potent) is -1.33.

How did the sensor-assay potency score (higher = more potent) turn out when TCGAAGTAGAACTCCCGCTGGA was run?
The sensor-assay potency score (higher = more potent) was -0.212.

How did the sensor-assay potency score (higher = more potent) turn out when TAGAATAGCGTACACGATGGAC was run?
The sensor-assay potency score (higher = more potent) was -0.475.

TTAAACTGAGTTCACTTGGTGA was tested. Which sensor-assay potency score (higher = more potent) did it give?
The sensor-assay potency score (higher = more potent) was -0.682.

Which sensor-assay potency score (higher = more potent) does the source give for TAGAAATGCAGCACGTAGGGGA here?
Its sensor-assay potency score (higher = more potent) is 0.48.

With TTTAAACTGAGTTCACTTGGTG as the sequence, how does the sensor-assay potency score (higher = more potent) read?
The sensor-assay potency score (higher = more potent) was 0.664.

target: KCTD3; assay: as above; settings: shRNA

For TTTGAGTAGCTCTTCTTCGGTT, which sensor-assay potency score (higher = more potent) is on record?
The sensor-assay potency score (higher = more potent) was -0.151.

For TTGCATTTAAAGCTACTCGTTC, which sensor-assay potency score (higher = more potent) is on record?
Its sensor-assay potency score (higher = more potent) is -0.407.

How did the sensor-assay potency score (higher = more potent) turn out when TTGAGTAGCTCTTCTTCGGTTG was run?
The sensor-assay potency score (higher = more potent) was -0.328.

TTTAAATTTACAATTACCCTAT was tested. Which sensor-assay potency score (higher = more potent) did it give?
The sensor-assay potency score (higher = more potent) was 0.0082.

For TATCAATAAATATAGCACCAGT, which sensor-assay potency score (higher = more potent) is on record?
The sensor-assay potency score (higher = more potent) was -0.952.

How did the sensor-assay potency score (higher = more potent) turn out when TTATCTTTCATTCGCAAGGGGA was run?
Its sensor-assay potency score (higher = more potent) is -0.381.

With TGATTCTGTAACACACAGCAAA as the sequence, how does the sensor-assay potency score (higher = more potent) read?
Its sensor-assay potency score (higher = more potent) is -1.06.

With TTGTAGTACAGTCAACAGCCTG as the sequence, how does the sensor-assay potency score (higher = more potent) read?
The sensor-assay potency score (higher = more potent) was -1.16.

TGTAGTACAGTCAACAGCCTGG was tested. Which sensor-assay potency score (higher = more potent) did it give?
The sensor-assay potency score (higher = more potent) was 0.267.

TAGTTATAGGAACAACATCTTG was tested. Which sensor-assay potency score (higher = more potent) did it give?
Its sensor-assay potency score (higher = more potent) is -1.48.

How did the sensor-assay potency score (higher = more potent) turn out when AGGAACAACATCTTGAACCTGC was run?
Its sensor-assay potency score (higher = more potent) is -0.641.

target: KDELR1; assay: as above; settings: shRNA

For TTGAGCAGTAGCAAGATGATGG, which sensor-assay potency score (higher = more potent) is on record?
Its sensor-assay potency score (higher = more potent) is -0.401.

AGGAACTCCACTCTGAACGTGT was tested. Which sensor-assay potency score (higher = more potent) did it give?
The sensor-assay potency score (higher = more potent) was -0.99.

How did the sensor-assay potency score (higher = more potent) turn out when TAAGTAGCTTTGAACTTGCTAT was run?
The sensor-assay potency score (higher = more potent) was -0.0372.

How did the sensor-assay potency score (higher = more potent) turn out when TCGTAAGTAGCTTTGAACTTGC was run?
The sensor-assay potency score (higher = more potent) was -0.201.

How did the sensor-assay potency score (higher = more potent) turn out when ATCGTAAGTAGCTTTGAACTTG was run?
The sensor-assay potency score (higher = more potent) was -0.446.

TTGCTCACCATGAACAGCTGCG was tested. Which sensor-assay potency score (higher = more potent) did it give?
The sensor-assay potency score (higher = more potent) was -0.0886.

With TAAATCAACCAGACCGTGGTGA as the sequence, how does the sensor-assay potency score (higher = more potent) read?
Its sensor-assay potency score (higher = more potent) is 0.82.
